PubChem BioAssay (NCATS)
Where “and” joins values, the source holds several entries; their conditions need not be identical. Equal values may be shown once. Inconclusive results are not listed. Some compounds were tested as several samples or in several runs, with calls that do not always agree. A number with no mark means an inactive call. Calls of active or inactive are those of the source. Calls come from the whole dose curve; as a rule, active = well fitted inhibition curve with a large enough effect; inconclusive = small, poorly fitted or top-dose-only effect; inactive = flat fitted curve, though single readings scatter.

Legend:
[1] = Drug repurposing screens with cells derived from glioblastoma tumor samples (AID 1345199); details: GBM patient neurospheres viability, ATP luminescence, 48 h; note: nearly all actives have a fitted effect of over 40% in size
Summary of the method: (§1)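 Four patient lines of CD133+ GBM neurospheres were screened at several concentrations; hits were retested in those lines plus three slower-growing GBM lines, using 48-hour treatment and ATP-based viability.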

[2] = test system: astro; assay: as above; details: viability, ATP luminescence, 48 h; series mostly up to 45.9 µM
Summary of the method: as §1

[3] = at 45.9 µM (top of the series), tumour line B
[4] = at 45.9 µM (top of the series), tumour line D
[5] = at 46.1 µM (top of the series), tumour line C
[6] = at 46 µM (top of the series), tumour line A
% is set by controls: 0 for no effect and ±100 for the full control effect; potency is the fitted concentration of half-maximal effect.

Row | Compound | activity, negative = cell killing [1, 3] | activity, negative = cell killing [1, 4] | activity, negative = cell killing [1, 5] | Potency ([1]; tumour line A) | Potency [2] | activity, negative = cell killing [1, 6]
1 | CCCC(=O)N1CCCN(c2nc(N)c3cc(OC)c(OC)cc3n2)CC1 | -1.44% | -2.77% | 14.2% | 17.8 µM (active) | inactive | 
2 | CS(=O)(=O)Nc1cc2occ(NC=O)c(=O)c2cc1Oc1ccccc1 | -8.06% | -12.9% | 0.0891% |  | inactive | -16.3%
3 | COCC1=C(C(=O)OC(C)OC(=O)OC(C)C)N2C(=O)[C@@H](NC(=O)/C(=N\OC)c3csc(N)n3)[C@H]2SC1 (stereo not given in full) | -23.6% and -15.3% | 14.5% and -3.43% | 0.117% and 4.67% |  | inactive | -24.7%
4 | CS(=O)(=O)NC(=O)CCC/C=C\C[C@H]1C(=O)C[C@@H](O)[C@@H]1/C=C/[C@H](O)COc1ccccc1 | -2.71% | -15.8% | 0.501% |  | inactive | -29.7%
5 | CCCC(CCC)C(N)=O | 1.34% | -12.3% | 0.0882% |  | inactive | -16.5%
6 | O=P(O)(O)C(Sc1ccc(Cl)cc1)P(=O)(O)O | 3.66% | -1.38% | -7.59% |  | inactive | -1.1%
7 | CCN(CC)c1ccc(N=Nc2ccc(S(=O)(=O)N(C)C)cc2)c(S(=O)(=O)NCC[n+]2ccccc2)c1 | -13% | -3.67% | -10.2% | 35.5 µM (active) | inactive | 
8 | O=S(O)CNc1ccc(S(=O)(=O)c2ccc(NCS(=O)O)cc2)cc1 | -3.7% | 0.377% | -2.81% |  | inactive | -17.9%
9 | CN1CCN(C2=Nc3ccccc3Cc3ccccc32)CC1 | -12% | -12.4% | -28.3% | 31.6 µM (active) | inactive | 
10 | CC(C)(S)C(=O)N[C@@H](CS)C(=O)O | -12.3% and -6.78% | -24.6% and -16.1% | -15.9% and -10.8% | 39.8 µM (active) | inactive | 
11 | O=C1O[C@@H]2[C@@H](O)[C@H](O)O[C@@H]2[C@H]1O | -11.2% | -1.84% | -14% |  | inactive | -28.6%
12 | NCCCC[C@H](NC(=O)[C@@H]1CCCN1C(=O)[C@@H]1CSSC[C@H](N)C(=O)N[C@@H](Cc2ccccc2)C(=O)N[C@@H](Cc2ccccc2)C(=O)N[C@@H](CCC(N)=O)C(=O)N[C@@H](CC(N)=O)C(=O)N1)C(=O)NCC(N)=O | -4.48% | -4.17% | -22.2% |  | inactive | -29.5%
13 | O=C(Cn1cnnn1)N[C@@H]1C(=O)N2C(C(=O)O)=C(CSc3nncs3)CS[C@H]12 | -3.62% and -9.64% | -5.02% and -0.39% | 1.48% and -8.58% |  | inactive | -29.3%
14 | CCN(CC)CCOC(=O)c1ccc(N)cc1Cl | -9.89% | -17.2% | -6% |  | inactive | -27.9%
15 | CC(CN(C)C)CN1c2ccccc2S(=O)(=O)c2ccccc21 (stereo not given) | -1.87% | -21.7% | 14.3% | 17.8 µM (active) | inactive | 
16 | O=S(=O)(O)Oc1ccc(C(c2ccc(OS(=O)(=O)O)cc2)c2ccccn2)cc1 | 0.447% | -9.15% | 10.6% |  | inactive | 21.1%
17 | C/C(=C(/CCO)SSCC1CCCO1)N(C=O)Cc1cnc(C)nc1N (stereo not given) | -8.31% and -21.8% | -10.4% and -21.6% | -12.1% and -0.697% | 25.1 µM (active) | inactive | 
18 | NCCCC[C@H](NC(=O)[C@@H]1CCCN1C(=O)[C@@H]1CSSC[C@H](N)C(=O)N[C@@H](Cc2ccc(O)cc2)C(=O)N[C@@H](Cc2ccccc2)C(=O)N[C@@H](CCC(N)=O)C(=O)N[C@@H](CC(N)=O)C(=O)N1)C(=O)NCC(N)=O | -6.49% and -12.6% | -7.59% and -12.4% | 13.1% |  | inactive | -33.8%
